Among the data in publication PMC7862700, “An all-to-all approach to the identification of sequence-specific readers for epigenetic DNA modifications on cytosine” are binding signal values, retold here.

In one assay the target is T1, ELK3 (Homo sapiens, UniProt P41970 1-407).
T1 sequence: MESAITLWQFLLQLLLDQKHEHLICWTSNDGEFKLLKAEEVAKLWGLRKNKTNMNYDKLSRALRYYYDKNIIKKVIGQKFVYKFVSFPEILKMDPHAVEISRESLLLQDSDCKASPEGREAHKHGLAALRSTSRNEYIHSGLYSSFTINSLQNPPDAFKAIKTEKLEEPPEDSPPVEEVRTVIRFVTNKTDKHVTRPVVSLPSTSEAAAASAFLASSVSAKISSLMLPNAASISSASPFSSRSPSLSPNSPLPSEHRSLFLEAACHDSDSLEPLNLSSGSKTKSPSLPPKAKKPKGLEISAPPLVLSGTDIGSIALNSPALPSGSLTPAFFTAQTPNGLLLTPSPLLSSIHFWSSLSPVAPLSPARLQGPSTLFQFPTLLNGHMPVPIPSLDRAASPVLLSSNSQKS
Nature of the assay: DAPPL (digital affinity profiling via proximity ligation, sequencing); 10 mM Tris-HCl pH 7.5, 50 mM NaCl, 1 mM DTT, 4% glycerol, room temperature, 30 min; GST-TFs on glutathione beads, 16-mer random dsDNA library, 0.1% formaldehyde crosslink after washing; high values mean tight binding. The note with it: protein: recombinant; tags: N-terminal GST; dsDNA, one strand shown. The gist of the method:
(§1)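 The binding signal reported is, for every hexamer, its read frequency for a factor over its read frequency for the tag-only sample. Reads came from pools of yeast-expressed, GST-fused human transcription factors on glutathione beads, barcoded with DNA and mixed with that sample, which were incubated with 200 nmole of a random double-stranded 16-mer DNA library in Tris/NaCl/DTT/glycerol buffer at room temperature for 30 min. After washing, the pools were crosslinked with 0.1% formaldehyde, proximity-ligated with BsaI/T4 ligase for 1 h at 37 °C, PCR-amplified and sequenced on an Illumina NextSeq500.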
For the sequence CACCCT, the binding signal is 1.14 fold enrichment (6-mer frequency, TF over GST control).

Turning to TGCGGA, the binding signal was 1.23 fold enrichment (6-mer frequency, TF over GST control).

As to CTCACC, the binding signal was 1.3 fold enrichment (6-mer frequency, TF over GST control).

As to GCCACT, the binding signal was 1.26 fold enrichment (6-mer frequency, TF over GST control).

As to TGTCAC, the binding signal was 1.2 fold enrichment (6-mer frequency, TF over GST control).

As for GCTACA, the binding signal was 1.19 fold enrichment (6-mer frequency, TF over GST control).

CCACAT: the binding signal is 1.14 fold enrichment (6-mer frequency, TF over GST control).

As to CACAAC, the binding signal is 1.22 fold enrichment (6-mer frequency, TF over GST control).

With GGCCTC, the binding signal is 1.1 fold enrichment (6-mer frequency, TF over GST control).

For the sequence GCTACC, the binding signal is 1.39 fold enrichment (6-mer frequency, TF over GST control).

With ACAACC, the binding signal is 1.28 fold enrichment (6-mer frequency, TF over GST control).

Take CAACAT: the binding signal is 1.14 fold enrichment (6-mer frequency, TF over GST control).

As for CAAACT, the binding signal was 1.23 fold enrichment (6-mer frequency, TF over GST control).

Take TGCATG: the binding signal is 1.14 fold enrichment (6-mer frequency, TF over GST control).

On to GTCCTT, for which the binding signal was 1.25 fold enrichment (6-mer frequency, TF over GST control).

Consider GGATGC, for which the binding signal is 1.23 fold enrichment (6-mer frequency, TF over GST control).

Consider AGCGAC, for which the binding signal is 1.04 fold enrichment (6-mer frequency, TF over GST control).

As for AACCGG, the binding signal was 1.54 fold enrichment (6-mer frequency, TF over GST control).

Turning to ACCTGA, the binding signal was 1.07 fold enrichment (6-mer frequency, TF over GST control).

With CCCGGC, the binding signal was 1.22 fold enrichment (6-mer frequency, TF over GST control).

In the case of CCGCCG, the binding signal is 1.26 fold enrichment (6-mer frequency, TF over GST control).

Regarding CGTATC, the binding signal was 1.21 fold enrichment (6-mer frequency, TF over GST control).

Turning to CACACT, the binding signal is 1.24 fold enrichment (6-mer frequency, TF over GST control).

Consider TGGCAG, for which the binding signal was 1.21 fold enrichment (6-mer frequency, TF over GST control).

For GTCCTC, the binding signal is 1.22 fold enrichment (6-mer frequency, TF over GST control).

For GACTAC, the binding signal was 1.1 fold enrichment (6-mer frequency, TF over GST control).

On to CCAACA, for which the binding signal was 1.03 fold enrichment (6-mer frequency, TF over GST control).

On to GTACAA, for which the binding signal is 1.02 fold enrichment (6-mer frequency, TF over GST control).

On to TGCACC, for which the binding signal is 1.16 fold enrichment (6-mer frequency, TF over GST control).

On to CCCCCG, for which the binding signal was 1.07 fold enrichment (6-mer frequency, TF over GST control).

As to CGACAC, the binding signal is 1.14 fold enrichment (6-mer frequency, TF over GST control).

Consider CTGTCC, for which the binding signal is 1.1 fold enrichment (6-mer frequency, TF over GST control).

For the sequence GCACCC, the binding signal was 1.14 fold enrichment (6-mer frequency, TF over GST control).

GACATC: the binding signal is 1.38 fold enrichment (6-mer frequency, TF over GST control).

Consider CACATA, for which the binding signal is 1.17 fold enrichment (6-mer frequency, TF over GST control).

For CGTACC, the binding signal was 1.21 fold enrichment (6-mer frequency, TF over GST control).

With GCTTGG, the binding signal was 1.15 fold enrichment (6-mer frequency, TF over GST control).

As for ACACAC, the binding signal is 1.12 fold enrichment (6-mer frequency, TF over GST control).

For the sequence TGCGAC, the binding signal is 1.16 fold enrichment (6-mer frequency, TF over GST control).

CCGTCA: the binding signal is 1.15 fold enrichment (6-mer frequency, TF over GST control).

A further assay addresses T2, FEV (Homo sapiens, UniProt Q99581 1-238).
T2 sequence: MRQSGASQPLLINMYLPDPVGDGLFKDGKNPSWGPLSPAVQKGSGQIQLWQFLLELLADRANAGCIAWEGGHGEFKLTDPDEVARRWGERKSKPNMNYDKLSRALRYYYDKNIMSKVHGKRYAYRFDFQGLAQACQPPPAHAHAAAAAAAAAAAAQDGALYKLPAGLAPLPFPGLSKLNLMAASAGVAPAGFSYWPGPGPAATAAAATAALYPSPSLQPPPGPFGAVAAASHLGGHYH
The assay is described as above. As to conditions: protein: recombinant; tags: N-terminal GST; dsDNA, one strand shown. A digest of the protocol: as §1
For the sequence CACCCT, the binding signal is 1.15 fold enrichment (6-mer frequency, TF over GST control).

Regarding TGCGGA, the binding signal was 1.19 fold enrichment (6-mer frequency, TF over GST control).

For CTCACC, the binding signal was 1.2 fold enrichment (6-mer frequency, TF over GST control).

Consider GCCACT, for which the binding signal was 1.31 fold enrichment (6-mer frequency, TF over GST control).

As for TGTCAC, the binding signal was 1.2 fold enrichment (6-mer frequency, TF over GST control).

With GCTACA, the binding signal was 1.22 fold enrichment (6-mer frequency, TF over GST control).

As to CCACAT, the binding signal was 1.27 fold enrichment (6-mer frequency, TF over GST control).

As to CACAAC, the binding signal was 1.31 fold enrichment (6-mer frequency, TF over GST control).

Take GGCCTC: the binding signal was 1.07 fold enrichment (6-mer frequency, TF over GST control).

Regarding GCTACC, the binding signal is 1.18 fold enrichment (6-mer frequency, TF over GST control).

For ACAACC, the binding signal was 1.34 fold enrichment (6-mer frequency, TF over GST control).

For CAACAT, the binding signal was 1.21 fold enrichment (6-mer frequency, TF over GST control).

As to CAAACT, the binding signal was 1.17 fold enrichment (6-mer frequency, TF over GST control).

For the sequence TGCATG, the binding signal is 1.04 fold enrichment (6-mer frequency, TF over GST control).

For the sequence GTCCTT, the binding signal is 1.29 fold enrichment (6-mer frequency, TF over GST control).

As for GGATGC, the binding signal was 1.29 fold enrichment (6-mer frequency, TF over GST control).

Turning to AGCGAC, the binding signal is 1.19 fold enrichment (6-mer frequency, TF over GST control).

With AACCGG, the binding signal was 2.35 fold enrichment (6-mer frequency, TF over GST control).

ACCTGA: the binding signal is 1.13 fold enrichment (6-mer frequency, TF over GST control).

With CCCGGC, the binding signal was 1.16 fold enrichment (6-mer frequency, TF over GST control).

Take CCGCCG: the binding signal is 1.55 fold enrichment (6-mer frequency, TF over GST control).

CGTATC: the binding signal was 1.28 fold enrichment (6-mer frequency, TF over GST control).

CACACT: the binding signal was 1.21 fold enrichment (6-mer frequency, TF over GST control).

As to TGGCAG, the binding signal is 1.18 fold enrichment (6-mer frequency, TF over GST control).

Regarding GTCCTC, the binding signal is 1.12 fold enrichment (6-mer frequency, TF over GST control).

Take GACTAC: the binding signal is 1.08 fold enrichment (6-mer frequency, TF over GST control).

In the case of CCAACA, the binding signal is 1.05 fold enrichment (6-mer frequency, TF over GST control).

For the sequence GTACAA, the binding signal is 1.11 fold enrichment (6-mer frequency, TF over GST control).

Consider TGCACC, for which the binding signal is 1.23 fold enrichment (6-mer frequency, TF over GST control).

For CCCCCG, the binding signal was 1.2 fold enrichment (6-mer frequency, TF over GST control).

With CGACAC, the binding signal was 1.21 fold enrichment (6-mer frequency, TF over GST control).

Take CTGTCC: the binding signal is 1.19 fold enrichment (6-mer frequency, TF over GST control).

With GCACCC, the binding signal is 1.12 fold enrichment (6-mer frequency, TF over GST control).

As for GACATC, the binding signal was 1.73 fold enrichment (6-mer frequency, TF over GST control).

For the sequence CACATA, the binding signal was 1.1 fold enrichment (6-mer frequency, TF over GST control).

On to CGTACC, for which the binding signal is 1.19 fold enrichment (6-mer frequency, TF over GST control).

For GCTTGG, the binding signal is 1.03 fold enrichment (6-mer frequency, TF over GST control).

In the case of ACACAC, the binding signal was 1.18 fold enrichment (6-mer frequency, TF over GST control).

For the sequence TGCGAC, the binding signal is 1.24 fold enrichment (6-mer frequency, TF over GST control).

As to CCGTCA, the binding signal is 1.19 fold enrichment (6-mer frequency, TF over GST control).

For a further assay, the target named is ETV5 (Homo sapiens, UniProt P41161 1-510). The assay is described as above. The note with it: protein: recombinant; tags: N-terminal GST; dsDNA, one strand shown. The gist of the method: as §1
Sequence of ETV5 (P41161 whole entry): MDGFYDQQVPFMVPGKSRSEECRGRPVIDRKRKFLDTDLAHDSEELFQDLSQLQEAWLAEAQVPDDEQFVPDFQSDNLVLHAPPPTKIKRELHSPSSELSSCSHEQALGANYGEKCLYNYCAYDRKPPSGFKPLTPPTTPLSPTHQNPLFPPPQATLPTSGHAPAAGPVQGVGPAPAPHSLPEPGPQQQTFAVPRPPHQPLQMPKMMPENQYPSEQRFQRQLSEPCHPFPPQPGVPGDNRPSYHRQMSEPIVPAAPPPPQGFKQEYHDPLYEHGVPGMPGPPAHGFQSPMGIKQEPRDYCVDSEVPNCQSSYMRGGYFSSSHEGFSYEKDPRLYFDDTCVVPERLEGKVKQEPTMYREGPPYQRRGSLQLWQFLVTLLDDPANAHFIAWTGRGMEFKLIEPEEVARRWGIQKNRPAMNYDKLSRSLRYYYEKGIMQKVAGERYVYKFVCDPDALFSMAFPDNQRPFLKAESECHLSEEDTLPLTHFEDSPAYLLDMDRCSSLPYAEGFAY
As to CACCCT, the binding signal was 1.19 fold enrichment (6-mer frequency, TF over GST control).

For the sequence TGCGGA, the binding signal was 1.47 fold enrichment (6-mer frequency, TF over GST control).

Turning to CTCACC, the binding signal was 1.16 fold enrichment (6-mer frequency, TF over GST control).

Consider GCCACT, for which the binding signal was 1.2 fold enrichment (6-mer frequency, TF over GST control).

Consider TGTCAC, for which the binding signal was 1.15 fold enrichment (6-mer frequency, TF over GST control).

For GCTACA, the binding signal was 1.18 fold enrichment (6-mer frequency, TF over GST control).

On to CCACAT, for which the binding signal was 1.17 fold enrichment (6-mer frequency, TF over GST control).

For the sequence CACAAC, the binding signal was 1.24 fold enrichment (6-mer frequency, TF over GST control).

On to GGCCTC, for which the binding signal is 1.15 fold enrichment (6-mer frequency, TF over GST control).

Regarding GCTACC, the binding signal is 1.17 fold enrichment (6-mer frequency, TF over GST control).

On to ACAACC, for which the binding signal is 1.27 fold enrichment (6-mer frequency, TF over GST control).

For CAACAT, the binding signal was 1.21 fold enrichment (6-mer frequency, TF over GST control).

As to CAAACT, the binding signal was 1.16 fold enrichment (6-mer frequency, TF over GST control).

With TGCATG, the binding signal was 1.15 fold enrichment (6-mer frequency, TF over GST control).

GTCCTT: the binding signal is 1.19 fold enrichment (6-mer frequency, TF over GST control).

As for GGATGC, the binding signal is 1.27 fold enrichment (6-mer frequency, TF over GST control).

Regarding AGCGAC, the binding signal was 1.13 fold enrichment (6-mer frequency, TF over GST control).

In the case of AACCGG, the binding signal was 1.53 fold enrichment (6-mer frequency, TF over GST control).

Regarding ACCTGA, the binding signal was 1.07 fold enrichment (6-mer frequency, TF over GST control).

As for CCCGGC, the binding signal was 1.15 fold enrichment (6-mer frequency, TF over GST control).
